Results from PubChem BioAssay AID624151 (Broad Institute, 2012).
In all, about 28,000 compounds went through this assay and about 410 (1.5%) were called active. The sample holds actives, similar compounds and a random draw of the others, so the mix is not that of the screen. A number with no mark means an inactive call. Rule as the data show it: active = activation above about 52%; inconclusive = no clear call, values can overlap the other calls; inactive = below that.

experiment: mutant p53 pathway re-activators, primary screen, cell-based, SW480, luciferase, single point, HTS (AID 624151); settings: SW480 PUMA-promoter luciferase, p53 mutant reactivation; at 9.98 µM; active compounds read high

SMILES	activation
COc1ccc(C(=O)CSc2nnc(-c3cccc(C)c3)n2-c2ccccc2)cc1	-17.1%
CCCN(C)C[C@H]1Oc2ncc(C#CCOC)cc2C(=O)N([C@@H](C)CO)C[C@H]1C	6.77%
O=C(NCc1ccco1)C1CCCN(S(=O)(=O)c2ccccc2)C1 (stereo not given)	-15.8%
CS(=O)(=O)N(CC(=O)Nc1ccccc1C(=O)N1CCOCC1)c1ccc(I)cc1	9.09%
COc1ccc(OC(C)C(=O)Nc2cccnc2)cc1 (stereo not given)	-3.84%
O=C(CN(C1CCCCC1)S(=O)(=O)c1ccc(Cl)cc1)Nc1ccccc1C(F)(F)F	3.31%
C[C@H]1CN([C@@H](C)CO)C(=O)c2cc(-c3ccc(C#N)cc3)cnc2O[C@@H]1CN(C)Cc1ccncc1	-0.372%
CCCNC(=O)N(C)C[C@H]1Oc2cc(C#CC(C)(C)O)ccc2S(=O)(=O)N([C@H](C)CO)C[C@@H]1C	14.1%
COc1ccc(NC(=O)CSc2nncc3ccccc23)c([N+](=O)[O-])c1	4.65%
O=C(c1ccccc1Br)N1CCN(c2ccc([N+](=O)[O-])c(NCc3cccnc3)c2)CC1	1.31%
CC(C)(C)c1ccc(OCC(=O)NCc2ccccn2)c(Br)c1	94.5% (active)
O=C(CSc1nnc(-c2ccccc2)n1-c1ccccc1)c1cccc([N+](=O)[O-])c1	-1.58%
Cc1ccc([N+](=O)[O-])cc1NC(=O)CSC1=NCCS1	-5.18%
CN(c1ccc(C(=O)NCc2ccccn2)cc1)S(C)(=O)=O	5.75%
C[C@H]1CN([C@@H](C)CO)C(=O)c2cc(/C=C/c3ccccc3)cnc2O[C@@H]1CN(C)C(=O)c1ccc(F)cc1	5.51%
CC(C)Cc1nc(SCC(=O)Nc2ccc3ccccc3c2)n[nH]1	9.32%
CCCNC(=O)C[C@H]1C[C@@H]2c3cc(NS(=O)(=O)c4cccc(OC)c4)ccc3O[C@@H]2[C@@H](CO)O1	9.83%
COc1ccc(C(=O)Nc2cc(C)ccc2NC(=O)COc2ccccc2)cc1	28%
COC(=O)c1cc(OC)c(OC)cc1NC(=O)COc1ccccc1Cl	10.4%
C[C@@H]1CN([C@@H](C)CO)S(=O)(=O)c2ccc(C#CCC3CCCC3)cc2O[C@H]1CN(C)Cc1ccc(C(=O)O)cc1	-0.35%
CCOc1csc2nc(C)cc(C)c12	7.54%
O=C(C[C@H]1C[C@@H]2c3cc(NC(=O)c4ccc5c(c4)OCO5)ccc3O[C@@H]2[C@@H](CO)O1)NCCN1CCCCC1	13.6%
COc1cc(CO)cc(Cl)c1OCc1cccc([N+](=O)[O-])c1	0.353%
Cc1ccc(NC(=O)COc2ccccc2C)c([N+](=O)[O-])c1	109% (active)
CCn1c2ccccc2c2cc(NS(=O)(=O)c3ccccc3[N+](=O)[O-])ccc21	-0.615%
COc1ccc(S(=O)(=O)N(C)C[C@H]2OCCCC[C@@H](C)Oc3ccc(NC(=O)NC(C)C)cc3C(=O)N([C@H](C)CO)C[C@H]2C)cc1	-3.86%
CCc1cc(C(=O)OC)c(NC(=S)Nc2ccc(OC)cc2[N+](=O)[O-])s1	62.7% (active)

SMILES	activation
Cc1ccc(OCC(=O)Nc2cc(-c3nc4cc(C)c(C)cc4o3)ccc2C)cc1	39.9%
O=C(CSc1ncnc2sc3c(c12)CCCC3)Nc1ccc(F)c(Cl)c1	0.113%
COc1cccc2cc(C(=O)C3C(=O)C(=O)N(CCN4CCOCC4)C3c3ccc(F)cc3)oc12 (stereo not given)	4.69%
Cn1nnc(NC(=O)COc2ccc(Cl)cc2Cl)n1	70.8% (active)
COc1cccc(C#Cc2cnc3c(c2)C(=O)N([C@@H](C)CO)C[C@H](C)[C@@H](CN(C)C(C)=O)O3)c1	1.26%
Cc1cc2oc(C(=O)Nc3sc4c(c3C(=O)NCc3ccco3)CCC4)c(C)c2cc1C	-5.36%
C[C@@H]1CN([C@@H](C)CO)S(=O)(=O)c2ccc(-c3cccc(C#N)c3)cc2O[C@@H]1CN(C)Cc1cccc(F)c1	-25.7%
CCCNC(=O)N(C)C[C@H]1Oc2ncc(-c3ccccc3F)cc2C(=O)N([C@@H](C)CO)C[C@H]1C	1.17%
O=C(NCc1ccccn1)C(=O)Nc1cccc(Cl)c1Cl	63.9% (active)
COc1cccc(C#Cc2cnc3c(c2)C(=O)N([C@@H](C)CO)C[C@H](C)[C@H](CN(C)CC2CC2)O3)c1	4.89%
C[C@@H]1CN([C@@H](C)CO)C(=O)c2cc(C#CC(C)(C)O)cnc2O[C@H]1CN(C)Cc1cccc(F)c1	-7.7%
C[C@@H]1CN([C@H](C)CO)S(=O)(=O)c2ccc(-c3cncnc3)cc2O[C@H]1CN(C)C(=O)Cc1ccccc1	-1.41%
C[C@@H]1CCCCO[C@H](CN(C)S(C)(=O)=O)[C@@H](C)CN([C@H](C)CO)C(=O)c2cc(NS(=O)(=O)c3ccc(Cl)cc3)ccc2O1	2.27%
COc1cc(NC(=O)COc2ccc(Cl)cc2C)c(OC)cc1Cl	105% (active)
COc1cc(NC(=O)COc2ccc(Br)cc2)ccc1NC(=O)c1ccccc1Cl	20.3%
Cc1ccc2nc(-c3ccncc3)cc(C(=O)NCc3ccccn3)c2c1	-3.82%
COc1ccccc1CC(=O)Nc1ccc(-c2nnc(-c3ccc(C)cc3)o2)cc1	-31.3%
O=C(C[C@@H]1C[C@H]2c3cc(NC(=O)NC4CCCC4)ccc3O[C@H]2[C@H](CO)O1)NCc1cc(F)ccc1F	-2.6%
C[C@@H]1CN([C@H](C)CO)C(=O)c2cc(-c3cncnc3)cnc2O[C@@H]1CN(C)Cc1ccc(Oc2ccccc2)cc1	9.54%
O=C(C[C@H]1C[C@H]2c3cc(NC(=O)Nc4ccccc4F)ccc3O[C@H]2[C@H](CO)O1)NCc1ccccn1	3.57%
Cc1cc([N+](=O)[O-])nn1CC(=O)NC(C)C	-1.03%
C[C@@H]1CN([C@@H](C)CO)S(=O)(=O)c2ccc(/C=C/c3ccccc3)cc2O[C@@H]1CN(C)C(=O)Nc1cc(F)ccc1F	-25.7%
O=C1c2ccccc2C(=O)N1CCCc1nc2ccccc2c(=O)n1-c1nc2ccccc2s1	102% (active)
CCc1ccccc1NC(=O)COc1cc(O)c2c(=O)cc(-c3ccccc3)oc2c1	-9.5%
C[C@H]1CN([C@@H](C)CO)C(=O)c2cc(-c3cccc(C(=O)N(C)C)c3)cnc2O[C@H]1CN(C)S(=O)(=O)c1ccccc1	10.1%
CC(=O)c1cccc(NC(=O)C(C)N(c2ccc(C)cc2)S(C)(=O)=O)c1 (stereo not given)	0.89%
CC(=O)Oc1ccc(C(=O)N(C(=O)c2ccc(OC(C)=O)cc2)c2cc(C)ccn2)cc1	6.89%

SMILES	activation
Cc1cc(C)c2oc(-c3ccc(C)c(NC(=O)COc4ccccc4C)c3)nc2c1	-4.75%
COc1ccccc1-c1nnc(SCC(=O)Nc2ccccc2)o1	28.3%
Cc1ccc(C(C)C)cc1OCC(O)Cn1cnc2ccccc21 (stereo not given)	-15.4%
COc1ccc(NC(=O)COc2cc(C)c(Br)c(C)c2)c([N+](=O)[O-])c1	-11.9%
Nc1nnc(SCC(=O)Nc2ccc(F)c(Cl)c2)s1	-1.2%
Cc1cc(C)cc(OCC(=O)Nc2cccc(-c3nnc(-c4ccccc4)o3)c2)c1	90.4% (active)
COC(=O)COc1cccc(NC(=O)c2cc(OC)c(OC)c(OC)c2)c1	9.43%
COc1cc(NC(=O)COc2cc(C)c(Br)c(C)c2)c(OC)cc1Cl	0.202%
COc1ccccc1-c1cnc2c(c1)C(=O)N([C@@H](C)CO)C[C@@H](C)[C@@H](CN(C)C(=O)c1cccnc1)O2	2.65%
C/C=C/c1ccc2c(c1)O[C@H](CN(C)Cc1cccc(F)c1)[C@H](C)CN([C@H](C)CO)S2(=O)=O	-12.7%
COc1ccc(NC(=O)C(C)N2c3cccc4cccc(c34)S2(=O)=O)c(OC)c1 (stereo not given)	-6.27%
COc1ccccc1NC(=O)CN(c1ccc(Br)c(C)c1)S(C)(=O)=O	7.45%
CCOc1ccc(OCC(=O)Nc2cc(C)c(Cl)cc2OC)cc1	8.21%
O=C(CSc1nnc(-c2ccncc2)n1-c1ccc(Cl)cc1)Nc1ccc(C(=O)O)cc1	7.38%
CCCC#Cc1cnc2c(c1)C(=O)N([C@H](C)CO)C[C@@H](C)[C@@H](CN(C)C(=O)Nc1ccccc1OC)O2	-6.47%
CCCNC(=O)N(C)C[C@@H]1Oc2ncc(-c3ccccc3F)cc2C(=O)N([C@@H](C)CO)C[C@H]1C	16.1%
N#Cc1cc2c(nc1SCC(=O)Nc1ccccc1C(F)(F)F)CCCCC2	25.5%
CC(C)c1cnc(NC(=O)Cc2ccccc2)s1	118% (active)
C[C@H](CO)N1C[C@H](C)[C@H](CN(C)C(=O)c2cnccn2)Oc2cc(C3=CCCC3)ccc2S1(=O)=O	3.46%
COc1ccc2c(c1)C(=O)CC(c1ccccc1)O2 (stereo not given)	60.3% (active)
COC(=O)Cc1c(C)nc2nc(COc3ccccc3)[nH]n2c1=O	10.4%
O=C(C[C@H]1C[C@@H]2c3cc(NS(=O)(=O)c4ccc(F)cc4)ccc3O[C@@H]2[C@@H](CO)O1)NCc1cccc(F)c1	-7.78%
Cc1cc(C)c(C)c(Oc2coc3cc(OCC(=O)Nc4ccccc4Cl)ccc3c2=O)c1	-8.1%
COc1ccc(-c2nnc(SCC(=O)Nc3cccc(SC)c3)n2C)cc1	-10.6%
C[C@@H]1CN([C@@H](C)CO)C(=O)c2cc(/C=C/c3ccccc3)cnc2O[C@H]1CN(C)C(=O)Nc1ccc(C(F)(F)F)cc1	-18.8%
COc1ccccc1CCNC(=O)c1cnccn1	18.5%
